A short description of test [1]: qHTS RealTime-Glo MT Cell Viability Assay in HEK293 cells - 16 hour (AID 1224872). Note: nearly all actives have a fitted effect of over 50% in size. Note: potency is the fitted concentration of half-maximal effect. As to conditions: RealTime-Glo luminescence; series mostly up to 76.8 µM. In short, it runs like this: (§1)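 Cells + reagent dispensed (600 cells/well, HEK293) → 5 h at 37 C/5% CO2 → 23 nL compound in DMSO pinned → 40 h at 37 C → luminescence read at 0, 8, 16, 24, 32, 40 h.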
The nature of test [2]: qHTS RealTime-Glo MT Cell Viability Assay in HepG2 cells - 8 hour (AID 1224873). Note: nearly all actives have a fitted effect of over 55% in size. Note: potency is the fitted concentration of half-maximal effect. The note with it: RealTime-Glo luminescence; series mostly up to 76.8 µM. A digest of the protocol:
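Real-time viability: cells seeded at 600 per well together with NanoLuc and cell-permeant prosubstrate, compounds added after 5 h incubation. Luminescence tracked at 0, 8, 16, 24, 32 and 40 h of exposure.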

Test [3] is described as follows: qHTS RealTime-Glo MT Cell Viability Assay in HEK293 cells - 40 hour (AID 1224874). Note: nearly all actives have a fitted effect of over 50% in size. Note: potency is the fitted concentration of half-maximal effect. The note with it: RealTime-Glo luminescence; max response: stronger effect = lower value. A digest of the protocol: (§2)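 600 HEK293 cells per well, dispensed already mixed with RealTime-Glo MT reagents. Compound dosing came 5 h later. The same wells were read for luminescence at 0, 8, 16, 24, 32 and 40 h of exposure at 37 C.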

The nature of test [4]: A CellTox Green Cytotoxicity Assay to monitor cytotoxicity in HEK293 cells - 24 hour (AID 1224875). Note: nearly all actives have a fitted effect of over 45% in size. Note: potency is the fitted concentration of half-maximal effect. The note with it: CellTox Green fluorescence; series mostly up to 76.8 µM. In short, it runs like this: (§3)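 Dead-cell fluorescence measured kinetically: asymmetric cyanine dye, HEK293, 600 cells/well, 5 h settle, 23 nL cpd/DMSO, 37 C, reads 0–40 h every 8 h.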
Test [5] is described as follows: A CellTox Green Cytotoxicity Assay to monitor cytotoxicity in HepG2 cells - 16 hour (AID 1224876). Note: nearly all actives have a fitted effect of over 45% in size. Note: potency is the fitted concentration of half-maximal effect. The note with it: CellTox Green fluorescence; series mostly up to 76.8 µM. A digest of the protocol:
(§4)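 First, HepG2 cells (600/well) mixed with reagent were plated; second, after 5 h at 37 C they received compounds via pintool; third, fluorescence was measured at 0 h through 40 h at 8 h intervals.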

Test [6] in a line: qHTS RealTime-Glo MT Cell Viability Assay in HepG2 cells - 32 hour (AID 1224877). Note: nearly all actives have a fitted effect of over 55% in size. Note: potency is the fitted concentration of half-maximal effect. As to conditions: RealTime-Glo luminescence; series mostly up to 76.8 µM. In short, it runs like this: (§5)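 Real-time, nonlytic viability: 600 HepG2 cells/well mixed with NanoLuc enzyme plus prosubstrate; 5 h settle, compound (DMSO) added by pintool; luminescence monitored over 40 h at 37 C.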
Test [7] in a line: A CellTox Green Cytotoxicity Assay to monitor cytotoxicity in HepG2 cells - 24 hour (AID 1224878). Note: nearly all actives have a fitted effect of over 45% in size. Note: potency is the fitted concentration of half-maximal effect. As to conditions: CellTox Green fluorescence; series mostly up to 76.8 µM. In short, it runs like this: as §4
Test [8] is described as follows: A CellTox Green Cytotoxicity Assay to monitor cytotoxicity in HepG2 cells - 40 hour (AID 1224879). Note: nearly all actives have a fitted effect of over 40% in size. Note: potency is the fitted concentration of half-maximal effect. As to conditions: CellTox Green fluorescence; series mostly up to 76.8 µM. A digest of the protocol:
as §4

Test [9] can be described thus: A CellTox Green Cytotoxicity Assay to monitor cytotoxicity in HEK293 cells - 32 hour (AID 1224881). Note: nearly all actives have a fitted effect of over 40% in size. Note: potency is the fitted concentration of half-maximal effect. The note with it: CellTox Green fluorescence; series mostly up to 76.8 µM. In short, it runs like this: as §3
Test [10] is described as follows: A CellTox Green Cytotoxicity Assay to monitor cytotoxicity in HepG2 cells - 0 hour (AID 1224882). Note: nearly all actives have a fitted effect of over 35% in size. The note with it: CellTox Green fluorescence; series mostly up to 76.8 µM. A digest of the protocol: as §4
Test [11] can be described thus: A CellTox Green Cytotoxicity Assay to monitor cytotoxicity in HepG2 cells - 32 hour (AID 1224883). Note: nearly all actives have a fitted effect of over 50% in size. Note: potency is the fitted concentration of half-maximal effect. As to conditions: CellTox Green fluorescence; series mostly up to 76.8 µM. A digest of the protocol:
as §4

The nature of test [12]: A CellTox Green Cytotoxicity Assay to monitor cytotoxicity in HEK293 cells - 8 hour (AID 1224884). Note: nearly all actives have a fitted effect of over 35% in size. Note: potency is the fitted concentration of half-maximal effect. As to conditions: CellTox Green fluorescence; series mostly up to 76.8 µM. In short, it runs like this:
as §3

Test [13] can be described thus: qHTS RealTime-Glo MT Cell Viability Assay in HepG2 cells - 16 hour (AID 1224885). Note: nearly all actives have a fitted effect of over 50% in size. Note: potency is the fitted concentration of half-maximal effect. As to conditions: RealTime-Glo luminescence; series mostly up to 76.8 µM. A digest of the protocol:
as §5

Test [14] can be described thus: qHTS RealTime-Glo MT Cell Viability Assay in HEK293 cells - 24 hour (AID 1224886). Note: nearly all actives have a fitted effect of over 50% in size. Note: potency is the fitted concentration of half-maximal effect. The note with it: RealTime-Glo luminescence; series mostly up to 76.8 µM. A digest of the protocol:
as §1

The nature of test [15]: qHTS RealTime-Glo MT Cell Viability Assay in HEK293 cells - 8 hour (AID 1224887). Note: nearly all actives have a fitted effect of over 50% in size. Note: potency is the fitted concentration of half-maximal effect. As to conditions: RealTime-Glo luminescence; series mostly up to 76.8 µM. In short, it runs like this:
as §2

Test [16] can be described thus: A CellTox Green Cytotoxicity Assay to monitor cytotoxicity in HEK293 cells - 16 hour (AID 1224888). Note: nearly all actives have a fitted effect of over 35% in size. Note: potency is the fitted concentration of half-maximal effect. As to conditions: CellTox Green fluorescence; series mostly up to 76.8 µM. A digest of the protocol: as §3
Test [17] can be described thus: qHTS assay to identify small molecule antagonists of the estrogen receptor alpha (ER-alpha) signaling pathway using the BG1 cell line in the presence of 0.1 nM 17-beta-estradiol - cell viability counter screen (AID 1259241). Note: nearly all actives have a fitted effect of over 40% in size. Note: potency is the fitted concentration of half-maximal effect. As to conditions: VM7Luc4E2 (BG1) viability, CellTiter-Fluor protease, 22 h, 0.1 nM estradiol agonist added; series mostly up to 92.4 µM. A digest of the protocol:
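Live-cell protease activity (CellTiter-Fluor fluorescence, 30 min) was read in the same wells after VM7Luc4E2 cells had been exposed to compounds with 0.1 nM 17beta-estradiol for 22 hr at 37C.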

Test [18] can be described thus: qHTS RealTime-Glo MT Cell Viability Assay in HEK293 cells - 0 hour (AID 1224880). Note: top concentration of the series differs between compounds; nearly all actives have a fitted effect of over 45% in size. As to conditions: RealTime-Glo luminescence; series mostly up to 76.8 µM. In short, it runs like this:
as §2

The nature of test [19]: qHTS RealTime-Glo MT Cell Viability Assay in HepG2 cells - 0 hour (AID 1224889). Note: nearly all actives have a fitted effect of over 50% in size. The note with it: RealTime-Glo luminescence; series mostly up to 76.8 µM. A digest of the protocol: as §5
A short description of test [20]: A CellTox Green Cytotoxicity Assay to monitor cytotoxicity in HepG2 cells - 8 hour (AID 1224890). Note: nearly all actives have a fitted effect of over 45% in size. Note: potency is the fitted concentration of half-maximal effect. The note with it: CellTox Green fluorescence; series mostly up to 76.8 µM. In short, it runs like this: as §4

The structures appear in SMILES notation. Where “and” joins values, the source holds several entries; their conditions need not be identical. Equal values may be shown once. Records with an inconclusive call do not appear. Some structures have more than one record in an assay (separate samples or runs), and their calls can disagree. Calls of active or inactive are those of the source. Calls come from the whole dose curve; as a rule, active = well fitted curve in the direction sought with a large enough effect in the repeat runs; inconclusive = weak or mixed curves; inactive = no such curve, though single readings can be large; an effect the other way counts as inactive or inconclusive.

Here are results for nine compounds from PubChem BioAssay (Tox21).
% is set by controls: 0 for no effect and ±100 for the full control effect.

Regarding `CCCCCCCCCCCCCCNCCO`, the Potency in [1] is 21.3 µM (active); in test [2] it was 19 µM (active); in test [3], 12 µM (active); in test [4], 19 µM (active); in test [5] it was 10.7 µM (active); in test [6] it was 10.7 µM (active). Also, the Potency in test [7] is 7.56 µM (active); in [8] it was 7.56 µM (active); in [9] it was 19 µM (active); in test [11], 7.56 µM (active); in test [12], 21.3 µM (active); in test [13] it was 19 µM (active). Moreover, the values for the Potency in [14], in [15] and in test [16] were 15.1 µM (active), 23.9 µM (active) and 21.3 µM (active), respectively. For the same compound, the Potency entry in test [10] and in test [17] was “inactive” in each case.

With `COc1nccnc1CC(C)C`, the Potency result in test [1], in test [2], in test [4], in test [5], in test [6] and in [7] was “inactive” each time. Besides, the Potency entry in test [8], in test [18], in [9], in test [10], in test [11] and in test [12] was “inactive” throughout. The Potency result in test [13], in test [15], in test [19], in [20] and in [17] was “inactive” throughout. In addition, in test [3], the max response is 10.2% (inactive).

Turning to `CN1[C@@H]2CC[C@@H]1CC(OC(=O)C(CO)c1ccccc1)C2` (stereo partly drawn), the Potency entry in [1], in test [2], in test [4], in [5], in [6] and in test [7] was “inactive” throughout. Moreover, the Potency result in test [8], in test [18], in test [10], in [11], in [12] and in [13] was “inactive” in each case. Further, the Potency result in test [14], in test [15], in [16], in [19], in test [20] and in [17] was “inactive” in each case. Besides, in test [3], the max response was -6.75% (inactive).

Turning to `CCCCCCCCCCCC(=O)N(CC)CC`, the Potency result in test [1], in [2], in test [4], in test [5], in test [6] and in [7] was “inactive” in each case. The Potency entry in test [8], in test [18], in test [10], in test [11], in [12] and in [13] was “inactive” each time. Also, the Potency entry in test [14], in test [15], in [16], in [19], in [20] and in test [17] was “inactive” throughout. Also, the max response in [3] was -24.4% (inactive).

With `O=C(O)CCn1c2c(c3ccccc31)C[C@H](NS(=O)(=O)c1ccc(F)cc1)CC2`, the Potency entry in [1], in test [2], in test [4], in test [5], in test [6] and in [7] was “inactive” each time. Moreover, the Potency result in [8], in [18], in test [9], in [10], in test [11] and in test [12] was “inactive” in each case. In addition, the Potency result in test [13], in [15], in [16], in test [20] and in [17] was “inactive” in each case. The max response in test [3] was 8.69% (inactive).

`CCCCCCCCCCCCCC[n+]1ccccc1`: the Potency is 27.5 µM (active) in test [1]; 49 µM (active) in test [2]; 1.74 µM (active) in test [3]; 38.9 µM (active) in test [4]; 19.5 µM (active) in [5]; 12.3 µM (active) in [6]. The Potency in [7] is 15.5 µM (active); in test [8] it was 11 µM (active); in [11], 11 µM (active); in [12], 54.9 µM (active); in [13], 21.9 µM (active); in [14], 6.16 µM (active). For the same compound, the figures for the Potency in [15] and in test [20] were 54.9 µM (active) and 49 µM (active), respectively. Further, the Potency entry in test [18], in test [10] and in test [19] was “inactive” throughout.

`CC(C)(c1cc(Br)c(O)c(Br)c1)c1cc(Br)c(O)c(Br)c1`: the Potency result in test [1], in test [2], in [4], in [5], in test [6] and in [7] was “inactive” each time. Moreover, the Potency entry in test [8], in test [18], in test [9], in test [10], in [11] and in [12] was “inactive” throughout. In addition, the Potency entry in [13], in test [15], in [16], in [19] and in [20] was “inactive” each time. In [3], the max response is -17.7% (inactive).

As for `CC1=C(/C=C/C(C)=C/C=C/C(C)=C/C(=O)Nc2ccc(O)cc2)C(C)(C)CCC1`, the Potency in test [1] is 796 nM (active) and 477 nM (active); in [2], “inactive and 23.9 µM (active)”; in test [3], 893 nM (active) and 425 nM (active); in test [6], “inactive and 26.8 µM (active)”; in test [8], 50.2 µM (active) and 23.9 µM (active); in [11], 50.2 µM (active) and 26.8 µM (active). Further, the Potency result in test [13] is “inactive and 26.8 µM (active)”; in test [14], 893 nM (active) and 338 nM (active); in test [15], 710 nM (active) and 239 nM (active); in [17], 55.9 µM (active) and 11.9 µM (active). The Potency entry in test [4], in test [5], in [18], in test [9], in test [10] and in test [12] was “inactive” each time. Besides, the Potency entry in test [16], in test [19] and in [20] was “inactive” each time.

On to `CCNc1nc(NC(C)CC)nc(OC)n1` (stereo not drawn), for which the Potency result in test [1], in test [2], in test [4], in test [5], in test [6] and in test [7] was “inactive” throughout. In addition, the Potency entry in test [8], in test [18], in test [9], in [10], in [11] and in test [12] was “inactive” each time. Besides, the Potency entry in test [13], in test [15], in test [16], in test [19] and in [20] was “inactive” each time. Further, in test [3], the max response was -18.1% (inactive).
